Laboratory results taken from the supplement of paper PMC3545927.
Some of the results follow. The true hit rate is not given.

Biological target: furin, P09958
Test: furin cleavage Z-score vs untreated control; higher = more cleavage, active = 3.5 or more, inactive = 1 or less, 8 variable residues between constant flanks
Outline: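 To give the cleavage Z-score, log read counts were set against furin-free reactions, lowess-adjusted and scaled by median absolute deviation. These counts came from PCR adapter-tagged, sequenced DNA released when purified furin cut 8-mer peptides fused to a cDNA oligonucleotide and held on magnetic beads by their N-terminus. Digests were 0.01 ml, 1:10 enzyme:substrate, in 50 mM HEPES pH 7.5 with CaCl2 and NaCl, for 7.5, 15 or 30 min.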

Chain of furin, P09958 (P09958 whole entry): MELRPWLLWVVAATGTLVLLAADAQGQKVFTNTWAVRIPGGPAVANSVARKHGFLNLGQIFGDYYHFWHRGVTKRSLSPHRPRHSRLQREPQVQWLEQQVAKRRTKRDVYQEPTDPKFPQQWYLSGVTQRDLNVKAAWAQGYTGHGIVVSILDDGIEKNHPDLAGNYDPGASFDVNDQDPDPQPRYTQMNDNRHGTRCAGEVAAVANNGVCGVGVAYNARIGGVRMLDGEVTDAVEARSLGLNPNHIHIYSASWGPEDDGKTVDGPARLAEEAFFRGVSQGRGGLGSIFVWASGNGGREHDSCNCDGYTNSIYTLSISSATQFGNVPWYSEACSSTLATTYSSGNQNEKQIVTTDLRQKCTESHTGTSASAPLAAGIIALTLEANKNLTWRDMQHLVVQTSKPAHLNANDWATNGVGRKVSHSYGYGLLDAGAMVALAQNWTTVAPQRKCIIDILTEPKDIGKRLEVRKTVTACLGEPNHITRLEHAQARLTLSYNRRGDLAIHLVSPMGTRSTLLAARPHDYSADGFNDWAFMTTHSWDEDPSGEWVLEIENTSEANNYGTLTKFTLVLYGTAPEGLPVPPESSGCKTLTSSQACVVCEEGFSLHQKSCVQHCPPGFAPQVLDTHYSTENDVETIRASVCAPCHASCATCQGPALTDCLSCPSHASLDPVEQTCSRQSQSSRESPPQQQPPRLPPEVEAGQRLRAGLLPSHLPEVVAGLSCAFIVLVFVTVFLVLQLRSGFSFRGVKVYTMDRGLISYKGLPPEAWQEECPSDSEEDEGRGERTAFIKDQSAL

Sequence | furin cleavage Z-score (7.5 min) | furin cleavage Z-score (15 min) | furin cleavage Z-score (30 min)
CAEVVASTWVAGNASASA [HC121] | 1.23 | 1.63 | -0.233 (inactive)
CAYGGRNRRVAGNASASA [FS-151] | 2 | 3.67 (active) | 4.5 (active)
CAMGGNITRVAGNASASA [HC1279] | -0.69 (inactive) | 2.32 | 0.434 (inactive)
CAKFHRNRRVAGNASASA [FS-38] | 1.89 | 4.04 (active) | 2.3
CAVPCVREGNAGNASASA [HC274] | -0.737 (inactive) | -0.519 (inactive) | -1.84 (inactive)
CARLPRATGNAGNASASA [FS-2571] | 5 (active) | 5.67 (active) | 4.58 (active)
CAWREVPCHRAGNASASA [HC2428] | 0.368 (inactive) | 0.114 (inactive) | 0.301 (inactive)
CARLARTCGRAGNASASA [FS-2985] | -1.25 (inactive) | 0.197 (inactive) | -0.432 (inactive)
CARLPRDCTRAGNASASA [FS-1742] | 5.34 (active) | 4.96 (active) | 5.25 (active)
CARLRRMNGNAGNASASA [FS-2994] | -0.28 (inactive) | -1.18 (inactive) | -0.557 (inactive)
CAGVNYATGNAGNASASA [HC241] | 1.48 | 0.396 (inactive) | -0.36 (inactive)
CAVVCCCMSYAGNASASA [HC114] | -0.592 (inactive) | -1.78 (inactive) | -0.879 (inactive)
